Experimental data published in the supplement of paper PMC10849652.
Of roughly 7,900 targets only a part is listed; those with a hit were picked by preference. About 0.6% of all pairs of compound and target were hits.

What was measured:
Test in all cases: log2 fold change, soluble protein after heating vs DMSO (PISA); higher = thermal stabilisation; K562 cells, 10 uM, 30 min; active = over 0.2 and 3.5 SD of the protein, either way, in both replicates (recomputed)
IRAK-1-4 Inhibitor I = compound: C1COCCN1CCN2C3=CC=CC=C3N=C2NC(=O)C4=CC(=CC=C4)[N+](=O)[O-] [IRAK-1-4 Inhibitor I]
How it was run: (§1)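 Soluble protein was defined as the supernatant after 21,000xg for 90 min. It came from K562 cells at 2×10^6 cells/mL given 10 μM compound for 30 min, heated in aliquots for 3 min across 48°C-58°C, pooled, and extracted in PBS with 0.5% NP-40 at 4°C, and was quantified by TMTpro 16plex LC-MS/MS with equalised channel sums. Thermal stability against control samples, from duplicates, is reported as log2 fold change.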

ibrutinib = compound: C=CC(=O)N1CCC[C@@H](n2nc(-c3ccc(Oc4ccccc4)cc3)c3c(N)ncnc32)C1 [ibrutinib]
How it was run: as §1

[1] = compound: CC(=O)c1cnc2ccc(-c3cc(Cl)c(O)c(Cl)c3)nc2c1N[C@H]1CC[C@H](CN(C)C)CC1
How it was run: as §1

ralimetinib = compound: CC(C)(C)Cn1c(N)nc2ccc(-c3[nH]c(C(C)(C)C)nc3-c3ccc(F)cc3)nc21 [ralimetinib]
How it was run: as §1

[2] = compound: CC(C)(O)CC(=O)NCCn1ccc2ncnc(Nc3ccc(Oc4cccc(C(F)(F)F)c4)c(Cl)c3)c21
How it was run: as §1

[3] = compound: CC(C)C1=C2N=C(C=C(N2N=C1)NCC3=CC=CC=C3)NCCCCCCN
How it was run: as §1

[4] = compound: CC(C)C[C@@H](C=O)NC(=O)[C@H](CC(C)C)NC(=O)[C@H](CC(C)C)NC(=O)OCc1ccccc1
How it was run: as §1

pinometostat = compound: CC(C)N(C[C@H]1O[C@@H](n2cnc3c(N)ncnc32)[C@H](O)[C@@H]1O)[C@H]1C[C@@H](CCc2nc3cc(C(C)(C)C)ccc3[nH]2)C1 [pinometostat]
How it was run: as §1

[5] = compound: CC1=C(C(CC(=O)N1)C2=CC=C(C=C2)C(F)(F)F)C(=O)NC3=C(C=C4C(=C3)C=NN4)F
How it was run: as §1

[6] = compound: CC1=C(C2=C(C=C1)C(=O)C3=CC=CC=C3N2CCCN)C
How it was run: as §1

[7] = compound: CC1=C(C=C(C=C1)NC(=O)C2=CC(=CC=C2)C(C)(C)C#N)NC3=CC4=C(C=C3)N=CN(C4=O)C
How it was run: as §1

[8] = compound: CC1=C(C=C(C=C1)NC(=O)C2=CC(=CC=C2)N(C)C)NC(=O)C3=CC=C(C=C3)O
How it was run: as §1

[9] = compound: CC1=CC=C(C=C1)SC2=C3C=C(SC3=CN=C2)C(=O)N
How it was run: as §1

[10] = compound: CC1=NC(=CC=C1)C2=C(N=C(N2)C(C)(C)C)C3=CC4=NC=CN=C4C=C3
How it was run: as §1

Nexturastat A = compound: CCCCN(Cc1ccc(C(=O)NO)cc1)C(=O)Nc1ccccc1 [Nexturastat A]
How it was run: as §1

vemurafenib = compound: CCCS(=O)(=O)Nc1ccc(F)c(C(=O)c2c[nH]c3ncc(-c4ccc(Cl)cc4)cc23)c1F [vemurafenib]
How it was run: as §1

[11] = compound: CCCS(=O)(=O)Nc1ccc(F)c(C(=O)c2c[nH]c3ncc(Cl)cc23)c1F
How it was run: as §1

[12] = compound: CCCc1cc(C)[nH]c(=O)c1CNC(=O)c1cc(-c2ccnc(N3CCN(C)CC3)c2)cc2c1cnn2C(C)C
How it was run: as §1

givinostat = compound: CCN(CC)Cc1ccc2cc(COC(=O)Nc3ccc(C(=O)NO)cc3)ccc2c1 [givinostat]
How it was run: as §1

barasertib = compound: CCN(CCCOc1ccc2c(Nc3cc(CC(=O)Nc4cccc(F)c4)[nH]n3)ncnc2c1)CCOP(=O)(O)O [barasertib]
How it was run: as §1

Measured: log2 fold change

RBM39 (UniProt Q14498)
active: [1] -0.497
inactive: IRAK-1-4 Inhibitor I -0.193 | ibrutinib 0 | ralimetinib 0.044 | [2] -0.028 | [3] -0.267 | [4] 0.043 | pinometostat 0.042 | [5] -0.022 | [6] 0.104 | [7] -0.035 | [8] 0 | [9] -0.011 | [10] 0.071 | Nexturastat A 0.043 | vemurafenib 0.084 | [11] 0.083 | [12] 0.034 | givinostat 0.131 | barasertib 0.012

REEP4 (UniProt Q9H6H4)
inactive: IRAK-1-4 Inhibitor I 0.005 | ibrutinib -0.003 | [1] -0.198 | ralimetinib 0.164 | [2] -0.049 | [3] -0.157 | [4] 0.041 | pinometostat 0.13 | [5] 0.04 | [6] 0.036 | [7] 0.08 | [8] 0.001 | [9] 0.047 | [10] -0.043 | Nexturastat A 0.107 | vemurafenib 0.008 | [11] 0.126 | [12] 0.019 | givinostat 0.011 | barasertib 0.002

RAB9A (UniProt P51151)
Sequence of UniProt P51151 (P51151 whole entry, looked up): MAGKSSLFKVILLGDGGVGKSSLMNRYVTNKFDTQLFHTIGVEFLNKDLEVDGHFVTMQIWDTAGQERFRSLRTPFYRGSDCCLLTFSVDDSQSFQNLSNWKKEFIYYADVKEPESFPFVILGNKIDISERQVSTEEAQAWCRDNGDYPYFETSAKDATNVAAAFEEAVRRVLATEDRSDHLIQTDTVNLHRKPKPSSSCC
inactive: IRAK-1-4 Inhibitor I 0.018 | ibrutinib 0.018 | [1] -0.001 | ralimetinib -0.001 | [2] -0.014 | [3] -0.126 | [4] -0.008 | pinometostat -0.027 | [5] -0.021 | [6] 0.06 | [7] 0.036 | [8] 0.033 | [9] 0.017 | [10] 0.018 | Nexturastat A 0.017 | vemurafenib -0.012 | [11] -0.024 | [12] 0.003 | givinostat 0.054 | barasertib -0.011

ROCK1 (UniProt Q13464)
Sequence of UniProt Q13464 (Q13464 whole entry, looked up): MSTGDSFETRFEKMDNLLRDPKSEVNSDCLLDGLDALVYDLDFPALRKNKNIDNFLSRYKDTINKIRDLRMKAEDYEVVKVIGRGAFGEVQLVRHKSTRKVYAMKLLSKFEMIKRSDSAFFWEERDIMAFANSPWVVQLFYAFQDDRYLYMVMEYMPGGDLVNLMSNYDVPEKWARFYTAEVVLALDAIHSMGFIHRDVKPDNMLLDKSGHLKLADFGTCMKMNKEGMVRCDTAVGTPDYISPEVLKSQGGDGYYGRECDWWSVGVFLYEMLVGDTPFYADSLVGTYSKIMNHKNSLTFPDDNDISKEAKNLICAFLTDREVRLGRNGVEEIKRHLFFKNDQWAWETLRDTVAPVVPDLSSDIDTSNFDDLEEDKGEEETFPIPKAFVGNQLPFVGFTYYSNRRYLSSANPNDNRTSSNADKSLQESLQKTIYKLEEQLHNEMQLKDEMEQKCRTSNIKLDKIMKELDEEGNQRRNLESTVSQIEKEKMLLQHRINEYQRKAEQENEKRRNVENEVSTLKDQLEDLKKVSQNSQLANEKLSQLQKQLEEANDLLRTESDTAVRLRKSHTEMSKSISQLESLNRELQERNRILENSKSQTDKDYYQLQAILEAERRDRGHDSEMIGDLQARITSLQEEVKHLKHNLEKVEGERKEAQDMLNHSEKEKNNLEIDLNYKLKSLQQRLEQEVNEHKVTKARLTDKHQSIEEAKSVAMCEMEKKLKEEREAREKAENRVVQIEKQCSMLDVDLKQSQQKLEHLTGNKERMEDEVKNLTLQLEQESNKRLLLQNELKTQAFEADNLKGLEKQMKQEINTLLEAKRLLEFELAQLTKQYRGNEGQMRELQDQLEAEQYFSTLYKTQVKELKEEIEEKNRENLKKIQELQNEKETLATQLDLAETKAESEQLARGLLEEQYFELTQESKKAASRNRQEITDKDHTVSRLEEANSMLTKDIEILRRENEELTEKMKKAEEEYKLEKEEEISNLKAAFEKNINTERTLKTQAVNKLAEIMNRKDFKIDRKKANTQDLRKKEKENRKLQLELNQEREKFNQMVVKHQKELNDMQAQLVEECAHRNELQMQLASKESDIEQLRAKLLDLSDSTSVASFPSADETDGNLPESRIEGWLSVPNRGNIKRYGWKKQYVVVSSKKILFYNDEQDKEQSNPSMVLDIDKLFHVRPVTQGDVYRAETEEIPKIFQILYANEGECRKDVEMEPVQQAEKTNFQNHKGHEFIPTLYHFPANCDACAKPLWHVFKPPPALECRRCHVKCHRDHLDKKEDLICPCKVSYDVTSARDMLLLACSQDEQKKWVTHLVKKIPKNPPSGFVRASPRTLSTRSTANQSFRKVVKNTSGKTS
active: [5] 0.249
inactive: IRAK-1-4 Inhibitor I -0.019 | ibrutinib 0.013 | [1] 0.015 | ralimetinib 0.031 | [2] -0.079 | [3] -0.026 | [4] 0.012 | pinometostat 0.027 | [6] -0.013 | [7] 0.003 | [8] -0.073 | [9] -0.016 | [10] -0.037 | Nexturastat A 0.093 | vemurafenib 0.052 | [11] 0.036 | [12] -0.019 | givinostat 0.031 | barasertib 0.021

RUFY1 (UniProt Q96T51)
inactive: IRAK-1-4 Inhibitor I -0.019 | ibrutinib -0.002 | [1] 0.101 | ralimetinib 0.034 | [2] -0.092 | [3] -0.182 | [4] 0.011 | pinometostat 0.083 | [5] -0.003 | [6] -0.014 | [7] 0.013 | [8] -0.011 | [9] -0.022 | [10] -0.035 | Nexturastat A 0.063 | vemurafenib 0.043 | [11] 0.059 | [12] 0.029 | givinostat 0.031 | barasertib 0.027

SDHAF2 (UniProt Q9NX18)
Sequence of UniProt Q9NX18 (Q9NX18 whole entry, looked up): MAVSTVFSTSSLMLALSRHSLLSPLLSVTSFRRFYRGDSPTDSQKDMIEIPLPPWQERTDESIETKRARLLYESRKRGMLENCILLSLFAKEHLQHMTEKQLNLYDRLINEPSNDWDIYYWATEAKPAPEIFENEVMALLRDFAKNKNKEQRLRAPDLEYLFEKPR
inactive: IRAK-1-4 Inhibitor I 0.013 | ibrutinib -0.004 | [1] 0.124 | ralimetinib -0.044 | [2] -0.011 | [3] -0.042 | [4] 0.084 | pinometostat -0.014 | [5] 0.015 | [6] -0.01 | [7] -0.047 | [8] 0.026 | [9] 0.079 | [10] 0.019 | Nexturastat A 0.076 | vemurafenib 0.028 | [11] -0.024 | [12] -0.06 | givinostat 0.036 | barasertib 0.005

RRP12 (UniProt Q5JTH9)
inactive: IRAK-1-4 Inhibitor I -0.018 | ibrutinib -0.1 | [1] 0.201 | ralimetinib 0.331 | [2] 0.006 | [3] 0.272 | [4] 0.243 | pinometostat 0.315 | [5] -0.051 | [6] -0.107 | [7] 0.036 | [8] -0.012 | [9] 0.094 | [10] -0.043 | Nexturastat A 0.371 | vemurafenib -0.087 | [11] -0.012 | [12] 0.074 | givinostat 0.209 | barasertib -0.018

SIRT2 (UniProt Q8IXJ6)
Sequence of UniProt Q8IXJ6 (Q8IXJ6 whole entry, looked up): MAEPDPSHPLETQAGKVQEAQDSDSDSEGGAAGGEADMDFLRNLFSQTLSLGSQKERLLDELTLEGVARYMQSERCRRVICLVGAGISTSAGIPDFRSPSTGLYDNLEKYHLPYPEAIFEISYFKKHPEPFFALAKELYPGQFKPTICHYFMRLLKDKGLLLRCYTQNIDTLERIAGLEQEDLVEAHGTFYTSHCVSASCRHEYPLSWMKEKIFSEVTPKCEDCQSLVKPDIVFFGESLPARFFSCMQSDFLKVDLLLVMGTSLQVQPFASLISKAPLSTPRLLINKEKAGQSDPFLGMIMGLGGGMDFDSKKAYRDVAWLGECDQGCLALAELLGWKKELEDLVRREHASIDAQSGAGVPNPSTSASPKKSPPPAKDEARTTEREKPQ
inactive: IRAK-1-4 Inhibitor I 0.047 | ibrutinib -0.003 | [1] -0.003 | ralimetinib -0.023 | [2] 0.041 | [3] -0.033 | [4] 0.028 | pinometostat -0.002 | [5] -0.075 | [6] -0.022 | [7] 0.014 | [8] -0.051 | [9] -0.016 | [10] 0.027 | Nexturastat A 0.004 | vemurafenib 0.012 | [11] -0.022 | [12] -0.002 | givinostat 0.004 | barasertib 0.015

RAVER1 (UniProt E9PAU2)
inactive: IRAK-1-4 Inhibitor I -0.062 | ibrutinib 0.033 | [1] -0.308 | ralimetinib 0.082 | [2] -0.263 | [3] -0.409 | [4] -0.042 | pinometostat 0.052 | [5] 0.016 | [6] -0.694 | [7] 0.144 | [8] -0.075 | [9] -0.025 | [10] 0.144 | Nexturastat A -0.046 | vemurafenib -0.1 | [11] 0.067 | [12] 0.293 | givinostat 0.131 | barasertib 0.099

SH3GL1 (UniProt Q99961)
inactive: IRAK-1-4 Inhibitor I -0.09 | ibrutinib -0.021 | [1] -0.059 | ralimetinib 0.052 | [2] -0.097 | [3] -0.238 | [4] 0.013 | pinometostat 0.032 | [5] 0.018 | [6] 0.037 | [7] 0.022 | [8] -0.077 | [9] 0.06 | [10] 0.021 | Nexturastat A 0.141 | vemurafenib 0.1 | [11] 0.1 | [12] 0.037 | givinostat 0.024 | barasertib 0.084

RBM8A (UniProt Q9Y5S9)
inactive: IRAK-1-4 Inhibitor I -0.027 | ibrutinib -0.017 | [1] 0.127 | ralimetinib -0.015 | [2] -0.002 | [3] 0.128 | [4] 0.024 | pinometostat -0.015 | [5] -0.029 | [6] 0.027 | [7] -0.025 | [8] -0.024 | [9] -0.02 | [10] 0.075 | Nexturastat A -0.069 | vemurafenib 0.024 | [11] -0.001 | [12] 0.04 | givinostat -0.032 | barasertib 0.043

RNPS1 (UniProt Q15287)
inactive: IRAK-1-4 Inhibitor I -0.159 | ibrutinib -0.031 | [1] -0.317 | ralimetinib 0.128 | [2] -0.039 | [3] -0.126 | [4] 0.066 | pinometostat 0.08 | [5] -0.032 | [7] -0.043 | [8] 0.015 | [9] 0.017 | [10] 0.031 | Nexturastat A 0.245 | vemurafenib -0.001 | [11] -0.033 | [12] -0.024 | givinostat 0.071 | barasertib 0.015
active: [6] -0.746

RBBP6 (UniProt Q7Z6E9)
Sequence of UniProt Q7Z6E9 (Q7Z6E9 whole entry, looked up): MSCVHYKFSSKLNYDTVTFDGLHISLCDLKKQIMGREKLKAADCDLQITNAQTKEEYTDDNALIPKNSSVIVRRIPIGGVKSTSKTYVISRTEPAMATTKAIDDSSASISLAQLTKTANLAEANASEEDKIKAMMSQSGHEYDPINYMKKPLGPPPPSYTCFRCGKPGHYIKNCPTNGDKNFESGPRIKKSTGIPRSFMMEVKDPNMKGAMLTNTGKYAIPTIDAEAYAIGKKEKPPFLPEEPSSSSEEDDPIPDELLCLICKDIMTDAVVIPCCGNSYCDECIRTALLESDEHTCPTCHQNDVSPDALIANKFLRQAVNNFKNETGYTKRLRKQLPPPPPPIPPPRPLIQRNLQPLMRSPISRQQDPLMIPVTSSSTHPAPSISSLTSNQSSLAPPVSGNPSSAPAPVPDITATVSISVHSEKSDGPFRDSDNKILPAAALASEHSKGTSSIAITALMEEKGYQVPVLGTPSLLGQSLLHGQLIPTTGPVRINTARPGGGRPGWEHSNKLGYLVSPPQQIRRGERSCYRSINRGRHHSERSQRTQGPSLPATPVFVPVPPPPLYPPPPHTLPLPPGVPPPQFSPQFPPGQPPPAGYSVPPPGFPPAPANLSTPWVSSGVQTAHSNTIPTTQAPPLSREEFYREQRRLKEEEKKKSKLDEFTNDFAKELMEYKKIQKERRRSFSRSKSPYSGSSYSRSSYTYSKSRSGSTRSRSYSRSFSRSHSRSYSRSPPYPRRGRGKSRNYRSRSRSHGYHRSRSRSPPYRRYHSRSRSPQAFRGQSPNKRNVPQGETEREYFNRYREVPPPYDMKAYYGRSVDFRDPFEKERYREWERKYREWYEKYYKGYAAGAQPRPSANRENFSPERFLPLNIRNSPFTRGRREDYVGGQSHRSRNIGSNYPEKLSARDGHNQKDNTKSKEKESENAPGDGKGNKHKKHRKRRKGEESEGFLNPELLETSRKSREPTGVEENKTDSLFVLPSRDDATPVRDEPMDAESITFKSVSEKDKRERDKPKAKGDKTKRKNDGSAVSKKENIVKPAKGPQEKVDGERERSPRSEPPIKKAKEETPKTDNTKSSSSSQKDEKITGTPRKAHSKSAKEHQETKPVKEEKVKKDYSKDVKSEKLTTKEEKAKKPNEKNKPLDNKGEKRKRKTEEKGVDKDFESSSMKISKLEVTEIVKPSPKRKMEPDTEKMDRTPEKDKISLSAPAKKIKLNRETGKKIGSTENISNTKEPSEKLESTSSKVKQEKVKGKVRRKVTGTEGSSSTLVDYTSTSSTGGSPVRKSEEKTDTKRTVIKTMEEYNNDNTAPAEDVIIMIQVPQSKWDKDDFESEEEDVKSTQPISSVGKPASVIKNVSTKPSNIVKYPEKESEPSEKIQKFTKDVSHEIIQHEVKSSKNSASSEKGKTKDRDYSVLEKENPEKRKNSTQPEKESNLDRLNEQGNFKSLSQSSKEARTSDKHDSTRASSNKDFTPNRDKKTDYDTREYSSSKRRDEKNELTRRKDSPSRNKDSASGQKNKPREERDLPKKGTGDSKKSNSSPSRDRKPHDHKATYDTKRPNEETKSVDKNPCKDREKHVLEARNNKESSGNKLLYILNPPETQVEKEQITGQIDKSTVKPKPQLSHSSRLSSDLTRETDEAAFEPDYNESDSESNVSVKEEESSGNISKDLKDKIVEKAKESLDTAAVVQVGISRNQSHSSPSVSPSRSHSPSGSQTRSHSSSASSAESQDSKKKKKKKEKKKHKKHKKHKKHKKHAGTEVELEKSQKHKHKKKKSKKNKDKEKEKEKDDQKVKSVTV
inactive: IRAK-1-4 Inhibitor I -0.099 | ibrutinib -0.082 | [1] -0.114 | ralimetinib 0.02 | [2] 0.044 | [3] -0.089 | [4] -0.023 | pinometostat -0.078 | [5] -0.021 | [6] -0.022 | [7] -0.108 | [8] 0.119 | [9] 0.03 | [10] 0.127 | Nexturastat A -0.051 | vemurafenib 0.008 | [11] 0.068 | [12] -0.023 | givinostat 0.043 | barasertib -0.018

RPS12 (UniProt P25398)
inactive: IRAK-1-4 Inhibitor I -0.063 | ibrutinib 0.036 | [1] 0.051 | ralimetinib 0.043 | [2] 0.003 | [3] 0.036 | [4] -0.024 | pinometostat 0.024 | [5] 0.095 | [7] 0.036 | [8] 0.006 | [9] -0.013 | [10] -0.027 | Nexturastat A 0.038 | vemurafenib -0.057 | [11] -0.035 | [12] 0.073 | givinostat -0.035 | barasertib -0.059
active: [6] -0.314

SEC23IP (UniProt Q9Y6Y8)
Sequence of UniProt Q9Y6Y8 (Q9Y6Y8 whole entry, looked up): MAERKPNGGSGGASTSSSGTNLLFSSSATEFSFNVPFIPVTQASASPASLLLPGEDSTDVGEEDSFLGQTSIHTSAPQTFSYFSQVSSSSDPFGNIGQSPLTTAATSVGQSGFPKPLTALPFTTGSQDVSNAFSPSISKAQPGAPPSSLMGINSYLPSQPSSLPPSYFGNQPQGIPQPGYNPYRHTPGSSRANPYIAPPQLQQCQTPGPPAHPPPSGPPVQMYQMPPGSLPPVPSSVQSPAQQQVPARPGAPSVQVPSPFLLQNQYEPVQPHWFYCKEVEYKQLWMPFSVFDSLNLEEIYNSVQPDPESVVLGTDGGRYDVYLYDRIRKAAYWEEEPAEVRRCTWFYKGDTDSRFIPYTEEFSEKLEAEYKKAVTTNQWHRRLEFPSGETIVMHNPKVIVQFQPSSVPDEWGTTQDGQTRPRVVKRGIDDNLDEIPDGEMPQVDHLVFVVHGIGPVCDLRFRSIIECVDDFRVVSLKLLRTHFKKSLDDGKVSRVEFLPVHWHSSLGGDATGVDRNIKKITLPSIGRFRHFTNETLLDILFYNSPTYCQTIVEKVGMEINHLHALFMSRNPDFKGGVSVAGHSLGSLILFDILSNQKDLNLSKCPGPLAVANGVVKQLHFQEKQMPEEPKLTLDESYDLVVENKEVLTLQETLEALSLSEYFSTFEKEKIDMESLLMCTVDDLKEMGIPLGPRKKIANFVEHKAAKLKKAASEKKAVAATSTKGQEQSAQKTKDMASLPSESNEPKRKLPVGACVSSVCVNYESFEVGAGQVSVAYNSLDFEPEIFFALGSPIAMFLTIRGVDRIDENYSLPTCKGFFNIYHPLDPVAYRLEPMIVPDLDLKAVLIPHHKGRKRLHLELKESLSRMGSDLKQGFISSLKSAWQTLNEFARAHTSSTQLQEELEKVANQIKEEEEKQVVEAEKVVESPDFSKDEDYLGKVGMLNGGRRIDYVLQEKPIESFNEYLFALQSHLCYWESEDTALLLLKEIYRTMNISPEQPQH
active: [3] -0.252
inactive: IRAK-1-4 Inhibitor I -0.007 | ibrutinib -0.023 | [1] -0.048 | ralimetinib -0.004 | [2] -0.119 | [4] 0.006 | pinometostat 0.032 | [5] 0.059 | [6] -0.011 | [7] 0.016 | [8] 0.041 | [9] 0.041 | [10] 0.012 | Nexturastat A 0.022 | vemurafenib 0.051 | [11] 0.056 | [12] 0.024 | givinostat 0.047 | barasertib 0.016
